Source: PubChem BioAssay (NCI)
Several values for one entry are separate records, joined by “and”; a condition that tells them apart may be missing. Equal entries are not always repeated. Compounds without any hit were thinned out: in the full panel of roughly 83,000, 20% have a hit.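 Percent growth is the endpoint: 0 to 100 indicates growth inhibition (40 means 60% inhibition), 0 means no net growth, and negative values indicate cell death.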 Activity calls are given as the source filed them.

Each compound was assayed on OVCAR-8 ovarian (assay: NCI-60 one-dose screen, 48 h (100 = growth as untreated, 0 = no growth, -100 = all killed)). Settings: 10 µM.
Method: Growth inhibition of the OVCAR-8 human tumor cell line is measured as a screen for anti-cancer activity. Cells are grown in 96 well plates and exposed to the test compound for 48 hours. Compounds are tested at a single concentration, which is 10^-5 M for most compounds. The reported endpoint is percent growth (GI% or GIPRCNT), where numbers from 0 - 100% represent growth inhibition, and numbers from -100% - 0 represent cell death. For example, a value of 40 represents 60% growth inhibition. A value of 0 means no net growth occurred over the course of the experiment. A value of -40 indicates 40% of cells at the beginning of the experiment died by the end of the experiment. A value of -100 means all cells are dead at the end of the experiment.
NCI-60 Human Tumor Cell Lines Screen was performed using the standard one-dose NCI protocol, which is described in more detail at https://dtp.cancer.gov/discovery_development/nci-60/default.htm.
Compounds with GIPRCNT values below 10 were considered active. Activity score was based on GIPRCNT using the following formula: […]
Score is 0 for GIPRCNT values of 100 or above, 50 for GIPRCNT values of 0, and 100 for GIPRCNT values of -100.

SMILES	growth
COc1ccc(Cl)cc1C(=O)NCCc1ccc(S(=O)(=O)NC(=O)NC2CCCCC2)cc1	99.8% (inactive) and 100% (inactive)
CC#C[C@]1(O)CC[C@H]2[C@@H]3CCC4=CC(=O)CCC4=C3[C@@H](c3ccc4c(c3)OCO4)C[C@@]21C	81.6% (inactive)

Same assay, conditions: 10 µM unless noted

SMILES	growth
Cn1c(SSc2ccc(-c3cccnc3)n2C)ccc1-c1cccnc1	97.4% (inactive) and 103% (inactive)
O=[N+]([O-])c1ccccc1/C=N\Nc1ccccc1	91.1% (inactive) and 89.9% (inactive)
O=C1C2=C(C(=O)c3ccccc31)C(O)(S(=O)(=O)O)C(O)(S(=O)(=O)O)C1N=CC=CC21 (stereo not given)	24.3% (inactive) and 10.6% (inactive)
COc1ccc(Cn2c(NCCN=C(N)N)nc(=O)n(Cc3ccc(F)cc3)c2=O)cc1	101% (inactive) and 99.9% (inactive)
NC(=S)NS(=O)(=O)c1ccc(N)cc1	99.4% (inactive)
CC(C)N=c1cc2n(-c3ccc(Cl)cc3)c3ccccc3nc-2cc1Nc1ccc(Cl)cc1	15.1% (inactive) and 48.7% (inactive) and 14.1% (inactive)
Cc1nn(-c2ccccc2)nc1C(=O)Nc1ccccc1C(=O)NCC1CC1	95.8% (inactive) and 30.7% (inactive)
C[N+](C)(C)CN1C(=O)c2ccccc2C1=O	97.4% (inactive)
O=C(O)CSCc1nc2ccccc2[nH]1	113% (inactive)
Nc1ccn(C2OC(CO)C(O)C2O)c(=O)n1 (stereo not given)	40.1% (inactive) and 97.2% (inactive) and 101% (inactive)
CCN(CC)CCC(CNc1c2ccc([N+](=O)[O-])cc2nc2cc(OC)c(OC)cc12)c1ccccc1 (stereo not given)	6.28% (active) and -80.7% (active)
Cc1cc(-c2ccc(NS(=O)(=O)c3ccccc3)c(C)c2)ccc1NS(=O)(=O)c1ccccc1	85.4% (inactive) and 95.8% (inactive)
COc1cc(NS(C)(=O)=O)ccc1Nc1c2ccccc2nc2c(C)cccc12	0.169% (active) and 1.18% (active)
Cc1ccc(NCSc2ccc(Cl)cc2)cc1	97.3% (inactive) and 93.2% (inactive)
NC(=S)NN=C1CCC(C2CCCCC2)CC1 (stereo not given)	100% (inactive) and 98.8% (inactive)
CCOc1ccc2nc3cc(N)ccc3c(N)c2c1	28.9% (inactive) and 29.6% (inactive)
COc1ccc2ccccc2c1/C=N/N1CCCCC1	95.4% (inactive)
CC(CN=Cc1ccccc1O)N=Cc1ccccc1O (stereo not given)	106% (inactive) and 108% (inactive)

SMILES	growth
COc1cc2nc(N3CCC[C@@H](NC(=O)C4COc5ccccc5O4)C3)nc(N)c2cc1OC (stereo not given in full)	100% (inactive) and 94.3% (inactive)
O[C@H](c1cc(C(F)(F)F)nc2c(C(F)(F)F)cccc12)[C@@H]1CCCCN1	80.3% (inactive) and 64.2% (inactive)
C=C1C(=O)O[C@H]2[C@H]1CC/C(COC(=O)NC1CCC(O)CC1)=C\CC[C@@]1(C)O[C@@H]21 (stereo not given in full)	77.1% (inactive) and 79.6% (inactive)
CCC(=O)C(CC)c1cccc(OC)c1 (stereo not given)	105% (inactive)
O=C(CCc1ccc(O)cc1)N/N=C/c1cc(Br)ccc1O	56.2% (inactive)
CNC(=O)c1cc(Oc2ccc(NC(=O)Nc3ccc(Cl)c(C(F)(F)F)c3)cc2)ccn1	5.3% (active) and -16.5% (active)
COC(=O)/C=C/c1cc(O)c2c(c1)C(C(=O)OC)C(c1ccc(O)c(O)c1)O2 (stereo not given)	13.3% (inactive) and 14.7% (inactive)
O=C=NC(c1ccccc1)(c1ccccc1)c1ccccc1	97.4% (inactive)
CN1CCN(C2CCN(C(=O)Nc3cc(Oc4ccc(NC(=O)C5(C(=O)Nc6ccc(F)cc6)CC5)c(F)c4)ccn3)CC2)CC1	-55% (active) and 91.6% (inactive)
O=C(Oc1cccc(OC(=O)c2ccccc2)c1)c1ccccc1	110% (inactive)
CCOC(=O)Nc1ccc2c(c1)/C(=N\NC(N)=S)c1ccccc1-2	34.6% (inactive) and 55.5% (inactive)
CCN(CC)C(=O)c1cccnc1	98.8% (inactive)
Clc1nc(Oc2ccccc2)nc(-c2cn(-c3ccccc3)c3ccccc23)n1	38.8% (inactive)
O=[N+]([O-])c1ccc(-n2[nH]nnc2=S)cc1	107% (inactive)
CCNC(=O)Nc1ccc(-c2nc3c(c(N4CCOC[C@@H]4C)n2)CCN(C2COC2)C3)cc1	48% (inactive) and 0.436% (active)
Nc1ccccc1SC1CC(=O)N(c2cccc3ccccc23)C1=O (stereo not given)	92.2% (inactive)
COc1cc(C(=O)N/N=C/c2ccc(N(C)C)cc2)cc(OC)c1OC	21.2% (inactive)
O=C(N/N=C/c1cccc2ccccc12)C1CC1	101% (inactive) and 98.5% (inactive)

Same assay, conditions: 100 µM

SMILES	growth
COc1ccc(Cl)cc1C(=O)NCCc1ccc(S(=O)(=O)NC(=O)NC2CCCCC2)cc1	67.3% (inactive)
CC#C[C@]1(O)CC[C@H]2[C@@H]3CCC4=CC(=O)CCC4=C3[C@@H](c3ccc4c(c3)OCO4)C[C@@]21C	-13.6% (active)
